# Measured values reported in PubChem BioAssay.
# Unmarked numbers belong to inactive results. How the calls were made is not given here.
# Target: Pantothenate synthetase (Mycobacterium tuberculosis (strain ATCC 25618 / H37Rv)) (UniProt P9WIL5)
# Assay: Recombinant Mtb pantothenate synthetase (PanC) inhibitors, coupled enzyme, confirmatory (AID 375);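 further: 0% = full reaction with vehicle and 100% = no enzyme background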
# Conditions: coupled enzyme assay; at 10 µM, stronger effect = higher value
# Pantothenate synthetase (Mycobacterium tuberculosis (strain ATCC 25618 / H37Rv)), sequence (P9WIL5 whole entry, looked up): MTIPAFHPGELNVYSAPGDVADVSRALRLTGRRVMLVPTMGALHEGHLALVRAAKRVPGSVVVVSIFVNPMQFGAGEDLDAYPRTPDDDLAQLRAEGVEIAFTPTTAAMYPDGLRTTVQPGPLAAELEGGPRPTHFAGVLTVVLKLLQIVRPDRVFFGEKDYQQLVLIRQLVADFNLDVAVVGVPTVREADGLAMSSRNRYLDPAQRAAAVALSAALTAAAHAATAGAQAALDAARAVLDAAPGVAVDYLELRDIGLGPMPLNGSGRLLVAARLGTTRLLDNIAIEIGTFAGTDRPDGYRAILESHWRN
row,Structure (SMILES),inhibition
1,Clc1ccccc1-c1nnc2sc(-c3ccccn3)nn12,0%
2,Cc1onc(-c2c(Cl)cccc2Cl)c1C(=O)NCC1CCCO1 (stereo not given),0%
3,O=C1CC(N2CCC(C(=O)N3CCCCC3)CC2)C(=O)N1 (stereo not given),11%
4,CC(C)OC(=O)CSc1nnc(-c2ccc(C(C)(C)C)cc2)n1N,0%
5,O=C(Cn1cccc1C(=O)c1ccccc1)NCCN1CCOCC1,0%
